Results taken from the supplement of paper PMC10849652.
About 7,900 targets were measured; listed, in parts, are those with a hit and a random draw of the rest. About 0.6% of all pairs of compound and target were hits.

What was measured:
Assay in all cases: log2 fold change, soluble protein after heating vs DMSO (PISA); higher = thermal stabilisation; K562 cells, 10 uM, 30 min; active = over 0.2 and 3.5 SD of the protein, either way, in both replicates (recomputed)
IRAK-1-4 Inhibitor I = compound: C1COCCN1CCN2C3=CC=CC=C3N=C2NC(=O)C4=CC(=CC=C4)[N+](=O)[O-] [IRAK-1-4 Inhibitor I]
Procedure, shortened: (§1)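 K562 cells at 2×10^6 cells/mL were treated for 30 min with 10 μM compound, and aliquots were heated for 3 min over 48°C-58°C before pooling. Extraction used PBS with 0.5% NP-40 at 4°C, and soluble protein was the supernatant after 21,000xg for 90 min, measured by TMTpro 16plex LC-MS/MS with channel sums equalised. Thermal stability values, relative to control samples and from duplicates, are log2 fold changes.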

ibrutinib = compound: C=CC(=O)N1CCC[C@@H](n2nc(-c3ccc(Oc4ccccc4)cc3)c3c(N)ncnc32)C1 [ibrutinib]
Procedure, shortened: as §1

[1] = compound: CC(=O)c1cnc2ccc(-c3cc(Cl)c(O)c(Cl)c3)nc2c1N[C@H]1CC[C@H](CN(C)C)CC1
Procedure, shortened: as §1

ralimetinib = compound: CC(C)(C)Cn1c(N)nc2ccc(-c3[nH]c(C(C)(C)C)nc3-c3ccc(F)cc3)nc21 [ralimetinib]
Procedure, shortened: as §1

[2] = compound: CC(C)(O)CC(=O)NCCn1ccc2ncnc(Nc3ccc(Oc4cccc(C(F)(F)F)c4)c(Cl)c3)c21
Procedure, shortened: as §1

[3] = compound: CC(C)C1=C2N=C(C=C(N2N=C1)NCC3=CC=CC=C3)NCCCCCCN
Procedure, shortened: as §1

[4] = compound: CC(C)C[C@@H](C=O)NC(=O)[C@H](CC(C)C)NC(=O)[C@H](CC(C)C)NC(=O)OCc1ccccc1
Procedure, shortened: as §1

pinometostat = compound: CC(C)N(C[C@H]1O[C@@H](n2cnc3c(N)ncnc32)[C@H](O)[C@@H]1O)[C@H]1C[C@@H](CCc2nc3cc(C(C)(C)C)ccc3[nH]2)C1 [pinometostat]
Procedure, shortened: as §1

[5] = compound: CC1=C(C(CC(=O)N1)C2=CC=C(C=C2)C(F)(F)F)C(=O)NC3=C(C=C4C(=C3)C=NN4)F
Procedure, shortened: as §1

[6] = compound: CC1=C(C2=C(C=C1)C(=O)C3=CC=CC=C3N2CCCN)C
Procedure, shortened: as §1

Measured: log2 fold change

NQO1 (UniProt P15559)
inactive: IRAK-1-4 Inhibitor I 0.001 | ibrutinib -0.053 | [1] 0.044 | ralimetinib 0.001 | [2] -0.029 | [3] -0.035 | [4] -0.045 | pinometostat -0.02 | [5] -0.038 | [6] -0.01

PAFAH1B3 (UniProt Q15102)
inactive: IRAK-1-4 Inhibitor I -0.041 | ibrutinib 0.008 | [1] -0.119 | ralimetinib 0.009 | [2] -0.137 | [3] -0.055 | [4] -0.078 | pinometostat 0.023 | [5] 0
active: [6] 0.305

NOL7 (UniProt Q9UMY1)
inactive: IRAK-1-4 Inhibitor I -0.139 | ibrutinib 0.036 | [1] 0.158 | ralimetinib 0.041 | [2] 0.043 | [3] 0.016 | [4] 0.141 | pinometostat 0.242 | [5] 0.059 | [6] -0.485

PAAF1 (UniProt Q9BRP4)
Chain of UniProt Q9BRP4 (Q9BRP4 whole entry, looked up): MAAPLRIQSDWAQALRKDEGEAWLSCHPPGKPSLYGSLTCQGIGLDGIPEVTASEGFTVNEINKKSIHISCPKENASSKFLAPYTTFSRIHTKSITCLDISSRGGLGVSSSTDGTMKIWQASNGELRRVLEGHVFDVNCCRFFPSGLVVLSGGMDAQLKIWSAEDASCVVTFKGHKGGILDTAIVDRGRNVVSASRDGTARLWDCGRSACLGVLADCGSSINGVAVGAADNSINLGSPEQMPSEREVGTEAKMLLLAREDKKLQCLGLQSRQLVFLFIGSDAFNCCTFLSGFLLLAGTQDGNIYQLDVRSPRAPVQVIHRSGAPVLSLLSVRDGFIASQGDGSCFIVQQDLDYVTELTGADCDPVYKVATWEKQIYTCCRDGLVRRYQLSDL
inactive: IRAK-1-4 Inhibitor I 0.037 | ibrutinib -0.003 | [1] -0.029 | ralimetinib 0.001 | [2] 0.007 | [3] 0.037 | pinometostat -0.026 | [5] 0.008 | [6] 0.027
active: [4] -0.28

OTULIN (UniProt Q96BN8)
Chain of UniProt Q96BN8 (Q96BN8 whole entry, looked up): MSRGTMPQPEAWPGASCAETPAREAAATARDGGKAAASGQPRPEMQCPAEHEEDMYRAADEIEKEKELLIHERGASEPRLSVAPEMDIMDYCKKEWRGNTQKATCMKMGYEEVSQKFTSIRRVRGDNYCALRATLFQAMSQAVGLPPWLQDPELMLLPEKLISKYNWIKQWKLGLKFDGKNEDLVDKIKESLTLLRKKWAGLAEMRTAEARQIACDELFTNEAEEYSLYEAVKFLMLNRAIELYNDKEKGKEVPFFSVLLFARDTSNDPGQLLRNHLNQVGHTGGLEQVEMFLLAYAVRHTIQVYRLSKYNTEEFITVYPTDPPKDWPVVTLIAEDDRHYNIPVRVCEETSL
inactive: IRAK-1-4 Inhibitor I 0.021 | ibrutinib -0.025 | [1] -0.003 | ralimetinib -0.01 | [2] -0.059 | [4] 0.024 | pinometostat 0.034 | [5] -0.02 | [6] 0.008
active: [3] -0.362

MMS19 isoform 8 (UniProt Q96T76)
Chain of UniProt Q96T76 (Q96T76 whole entry, looked up): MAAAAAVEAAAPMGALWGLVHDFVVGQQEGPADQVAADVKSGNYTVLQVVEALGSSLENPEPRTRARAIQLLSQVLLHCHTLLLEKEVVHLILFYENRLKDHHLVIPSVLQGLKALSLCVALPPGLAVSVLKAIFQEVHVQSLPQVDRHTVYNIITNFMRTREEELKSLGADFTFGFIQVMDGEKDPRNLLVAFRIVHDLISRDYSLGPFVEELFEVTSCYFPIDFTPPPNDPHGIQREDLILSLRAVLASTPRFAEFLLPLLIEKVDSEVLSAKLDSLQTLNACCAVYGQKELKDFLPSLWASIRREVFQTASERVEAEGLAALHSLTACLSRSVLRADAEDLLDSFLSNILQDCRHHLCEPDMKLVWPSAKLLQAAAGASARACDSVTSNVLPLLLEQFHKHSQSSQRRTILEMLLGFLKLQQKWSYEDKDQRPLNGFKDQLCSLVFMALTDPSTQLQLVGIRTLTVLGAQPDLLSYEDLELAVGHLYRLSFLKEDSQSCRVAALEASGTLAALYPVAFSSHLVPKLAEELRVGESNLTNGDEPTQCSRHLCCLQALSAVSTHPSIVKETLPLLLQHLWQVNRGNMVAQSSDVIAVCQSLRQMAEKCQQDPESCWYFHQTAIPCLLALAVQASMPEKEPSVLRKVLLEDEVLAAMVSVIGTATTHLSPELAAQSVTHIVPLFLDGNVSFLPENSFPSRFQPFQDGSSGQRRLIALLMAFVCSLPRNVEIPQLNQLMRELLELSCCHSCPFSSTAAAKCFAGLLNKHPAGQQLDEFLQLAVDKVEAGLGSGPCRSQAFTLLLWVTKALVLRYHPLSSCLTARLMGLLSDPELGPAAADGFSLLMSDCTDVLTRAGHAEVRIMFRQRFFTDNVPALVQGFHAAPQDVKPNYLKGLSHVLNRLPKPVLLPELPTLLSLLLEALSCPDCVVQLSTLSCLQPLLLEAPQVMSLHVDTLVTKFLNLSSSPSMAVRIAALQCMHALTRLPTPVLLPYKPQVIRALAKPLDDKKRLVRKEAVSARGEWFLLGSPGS
inactive: IRAK-1-4 Inhibitor I -0.141 | ibrutinib -0.029 | [1] -0.028 | ralimetinib 0.078 | [2] -0.082 | [3] -0.216 | [4] 0.006 | pinometostat 0.084 | [5] -0.018 | [6] 0.011

NPC1 (UniProt O15118)
inactive: IRAK-1-4 Inhibitor I 0.014 | ibrutinib 0.03 | [1] 0.031 | ralimetinib -0.041 | [2] 0.028 | [3] -0.184 | [4] 0.006 | pinometostat -0.055 | [5] 0.078 | [6] -0.147

MRPL34 (UniProt Q9BQ48)
inactive: IRAK-1-4 Inhibitor I -0.046 | ibrutinib 0.107 | [1] 0.092 | ralimetinib 0.164 | [2] 0.042 | [3] -0.137 | [4] 0.102 | pinometostat 0.196 | [5] 0.086
active: [6] -0.51

OSBP (UniProt P22059)
inactive: IRAK-1-4 Inhibitor I 0 | ibrutinib -0.067 | [1] -0.029 | ralimetinib -0.009 | [2] -0.076 | [3] 0.091 | [4] 0.017 | pinometostat -0.002 | [5] -0.052 | [6] 0.024

NME2P1 (UniProt O60361)
inactive: IRAK-1-4 Inhibitor I -0.019 | ibrutinib -0.18 | [1] -0.033 | ralimetinib 0.032 | [2] -0.024 | [3] -0.072 | [4] -0.135 | pinometostat 0.037 | [5] 0.149 | [6] 0.031

NSMCE2 (UniProt Q96MF7)
Chain of UniProt Q96MF7 (Q96MF7 whole entry, looked up): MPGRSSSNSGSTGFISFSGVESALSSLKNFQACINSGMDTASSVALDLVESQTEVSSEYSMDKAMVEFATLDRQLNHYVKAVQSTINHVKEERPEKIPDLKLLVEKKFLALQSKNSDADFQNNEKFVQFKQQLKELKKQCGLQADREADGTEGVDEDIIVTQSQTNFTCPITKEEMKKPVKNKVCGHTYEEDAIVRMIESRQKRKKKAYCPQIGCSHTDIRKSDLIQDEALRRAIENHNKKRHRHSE
inactive: IRAK-1-4 Inhibitor I -0.023 | ibrutinib -0.171 | [1] -0.107 | ralimetinib 0.176 | [2] 0.051 | [3] 0.122 | [4] -0.083 | pinometostat -0.001 | [5] -0.056 | [6] -0.122

OSTM1 (UniProt Q86WC4)
inactive: IRAK-1-4 Inhibitor I 0.05 | ibrutinib -0.006 | [1] 0.013 | ralimetinib 0.042 | [2] -0.081 | [3] -0.041 | [4] 0.079 | pinometostat -0.056 | [5] 0.015 | [6] -0.024

ORC3 isoform 2 (UniProt Q9UBD5)
Chain of UniProt Q9UBD5 (Q9UBD5 whole entry, looked up): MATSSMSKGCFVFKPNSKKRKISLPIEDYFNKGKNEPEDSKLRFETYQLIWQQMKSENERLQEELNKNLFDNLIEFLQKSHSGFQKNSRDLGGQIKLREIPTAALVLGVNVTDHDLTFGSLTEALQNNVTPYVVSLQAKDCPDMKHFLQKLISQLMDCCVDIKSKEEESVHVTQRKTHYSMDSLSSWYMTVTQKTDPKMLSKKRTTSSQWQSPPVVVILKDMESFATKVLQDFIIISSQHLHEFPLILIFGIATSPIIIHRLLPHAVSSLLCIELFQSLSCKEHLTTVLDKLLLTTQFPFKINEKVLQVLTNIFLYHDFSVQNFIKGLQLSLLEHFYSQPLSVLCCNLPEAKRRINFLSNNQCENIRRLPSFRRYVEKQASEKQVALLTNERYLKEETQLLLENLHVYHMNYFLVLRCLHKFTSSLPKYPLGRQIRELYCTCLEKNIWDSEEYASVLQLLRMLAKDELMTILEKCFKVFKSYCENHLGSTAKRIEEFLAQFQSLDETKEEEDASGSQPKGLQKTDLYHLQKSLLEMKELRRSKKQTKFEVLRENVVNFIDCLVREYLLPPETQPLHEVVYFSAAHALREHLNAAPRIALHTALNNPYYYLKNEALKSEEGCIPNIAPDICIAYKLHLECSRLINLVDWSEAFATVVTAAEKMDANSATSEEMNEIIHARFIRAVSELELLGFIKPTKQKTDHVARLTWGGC
inactive: IRAK-1-4 Inhibitor I -0.113 | ibrutinib -0.015 | [1] -0.132 | ralimetinib -0.059 | [2] -0.383 | [3] -0.338 | [4] -0.013 | pinometostat 0.012 | [5] 0.045 | [6] -0.049

NDUFAF6 (UniProt Q330K2)
inactive: IRAK-1-4 Inhibitor I 0.129 | ibrutinib -0.044 | [1] -0.107 | ralimetinib 0.039 | [2] -0.214 | [3] -0.235 | [4] 0.083 | pinometostat -0.132 | [5] 0.091 | [6] -0.109

OSBPL8 (UniProt Q9BZF1)
inactive: IRAK-1-4 Inhibitor I -0.148 | ibrutinib -0.042 | [1] -0.204 | ralimetinib 0.199 | [2] -0.019 | [3] -0.378 | [4] 0.046 | pinometostat 0.201 | [5] -0.076 | [6] 0.045

MORF4L2 (UniProt Q15014)
Chain of UniProt Q15014 (Q15014 whole entry, looked up): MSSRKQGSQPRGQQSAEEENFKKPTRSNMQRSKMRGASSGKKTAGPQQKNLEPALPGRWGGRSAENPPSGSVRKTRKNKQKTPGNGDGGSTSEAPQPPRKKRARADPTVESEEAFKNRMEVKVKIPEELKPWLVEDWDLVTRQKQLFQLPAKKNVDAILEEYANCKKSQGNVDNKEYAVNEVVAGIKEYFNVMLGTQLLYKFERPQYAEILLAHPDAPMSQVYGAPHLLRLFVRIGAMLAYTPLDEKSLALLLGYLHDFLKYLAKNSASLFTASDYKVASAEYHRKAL
inactive: IRAK-1-4 Inhibitor I -0.116 | ibrutinib 0.04 | [1] 0.047 | ralimetinib -0.01 | [2] 0.039 | [3] 0.052 | [4] 0.271 | pinometostat 0.092 | [5] 0.028 | [6] 0.005

MITD1 (UniProt Q8WV92)
inactive: IRAK-1-4 Inhibitor I -0.043 | ibrutinib 0.03 | [1] 0 | ralimetinib -0.002 | [2] -0.296 | [4] -0.002 | pinometostat 0.082 | [5] -0.101 | [6] 0.047
active: [3] -0.77

NEMP1 (UniProt O14524)
active: [3] -0.508
inactive: IRAK-1-4 Inhibitor I 0.003 | ibrutinib -0.01 | [1] -0.081 | ralimetinib -0.03 | [2] -0.023 | [4] 0.08 | pinometostat 0.009 | [5] 0.099 | [6] -0.119

NCKAP1 isoform 2 (UniProt Q9Y2A7)
inactive: IRAK-1-4 Inhibitor I 0 | ibrutinib 0.002 | [1] -0.063 | ralimetinib 0.07 | [2] -0.038 | [3] -0.047 | [4] -0.037 | pinometostat 0.01 | [5] 0.017 | [6] -0.009

NCK1 (UniProt P16333)
inactive: IRAK-1-4 Inhibitor I -0.178 | ibrutinib -0.154 | [1] -0.252 | ralimetinib 0.044 | [2] -0.038 | [3] -0.283 | [4] 0.082 | pinometostat 0.076 | [5] 0.005 | [6] 0.039

MTHFD1 (UniProt P11586)
Chain of UniProt P11586 (P11586 whole entry, looked up): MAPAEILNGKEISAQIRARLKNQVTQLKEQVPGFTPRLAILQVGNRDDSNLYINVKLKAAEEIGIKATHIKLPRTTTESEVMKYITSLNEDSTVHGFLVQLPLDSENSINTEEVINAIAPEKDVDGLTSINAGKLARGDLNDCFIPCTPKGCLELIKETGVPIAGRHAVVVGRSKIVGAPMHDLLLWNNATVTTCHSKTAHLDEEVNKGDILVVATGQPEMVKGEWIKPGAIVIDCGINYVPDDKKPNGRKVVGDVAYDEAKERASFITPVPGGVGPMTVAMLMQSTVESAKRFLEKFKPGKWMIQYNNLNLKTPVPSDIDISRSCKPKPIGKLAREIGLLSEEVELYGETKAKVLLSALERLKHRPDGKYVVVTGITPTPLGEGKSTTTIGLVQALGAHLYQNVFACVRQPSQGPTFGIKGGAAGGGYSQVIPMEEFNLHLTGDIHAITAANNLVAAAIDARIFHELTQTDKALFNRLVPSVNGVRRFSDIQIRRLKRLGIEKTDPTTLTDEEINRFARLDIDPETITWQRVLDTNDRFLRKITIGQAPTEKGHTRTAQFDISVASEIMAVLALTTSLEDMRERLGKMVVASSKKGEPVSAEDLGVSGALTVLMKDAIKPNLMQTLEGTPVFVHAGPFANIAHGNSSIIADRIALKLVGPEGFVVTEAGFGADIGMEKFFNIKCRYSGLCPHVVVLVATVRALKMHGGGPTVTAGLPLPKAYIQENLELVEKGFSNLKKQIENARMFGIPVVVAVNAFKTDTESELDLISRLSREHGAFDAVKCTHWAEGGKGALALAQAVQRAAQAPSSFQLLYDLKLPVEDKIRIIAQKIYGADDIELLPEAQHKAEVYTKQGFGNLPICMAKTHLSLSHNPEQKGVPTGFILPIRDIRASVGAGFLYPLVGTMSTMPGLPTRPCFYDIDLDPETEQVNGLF
inactive: IRAK-1-4 Inhibitor I 0.01 | ibrutinib -0.014 | [1] -0.068 | ralimetinib -0.001 | [2] -0.082 | [3] -0.102 | [4] -0.005 | pinometostat -0.034 | [5] -0.023 | [6] 0.073

MT-ND1 (UniProt P03886)
inactive: IRAK-1-4 Inhibitor I 0.104 | ibrutinib -0.009 | [1] -0.072 | ralimetinib 0.071 | [2] -0.142 | [3] -0.142 | [4] -0.102 | pinometostat -0.092 | [5] -0.115 | [6] 0.119

NOB1 (UniProt Q9ULX3)
Chain of UniProt Q9ULX3 (Q9ULX3 whole entry, looked up): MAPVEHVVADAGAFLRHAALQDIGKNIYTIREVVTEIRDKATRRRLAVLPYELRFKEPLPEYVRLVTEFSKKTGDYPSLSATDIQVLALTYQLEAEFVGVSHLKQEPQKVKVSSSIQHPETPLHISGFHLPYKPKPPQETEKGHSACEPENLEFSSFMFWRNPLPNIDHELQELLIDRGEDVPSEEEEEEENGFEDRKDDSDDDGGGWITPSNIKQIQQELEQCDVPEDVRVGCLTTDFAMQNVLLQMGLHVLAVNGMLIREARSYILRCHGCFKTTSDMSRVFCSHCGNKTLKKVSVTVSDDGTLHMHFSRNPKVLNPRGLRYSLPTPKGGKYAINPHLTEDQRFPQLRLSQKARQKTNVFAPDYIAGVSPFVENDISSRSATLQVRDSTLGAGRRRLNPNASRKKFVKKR
inactive: IRAK-1-4 Inhibitor I -0.062 | ibrutinib -0.025 | [1] -0.083 | [2] -0.033 | [3] -0.15 | [4] 0.053 | pinometostat 0.068 | [5] 0.047 | [6] -0.031
active: ralimetinib 0.288

MRPS31 (UniProt Q92665)
inactive: IRAK-1-4 Inhibitor I -0.057 | ibrutinib 0.014 | [1] -0.073 | ralimetinib -0.005 | [2] -0.032 | [3] -0.086 | [4] 0.057 | pinometostat 0.034 | [5] 0.026 | [6] -0.14

NUP205 (UniProt Q92621)
inactive: IRAK-1-4 Inhibitor I -0.035 | ibrutinib -0.038 | [1] -0.1 | ralimetinib -0.027 | [2] 0.032 | [3] -0.167 | [4] -0.058 | pinometostat 0 | [5] -0.005 | [6] 0.018

MRPS24 (UniProt Q96EL2)
inactive: IRAK-1-4 Inhibitor I -0.048 | ibrutinib 0.009 | [1] -0.071 | ralimetinib -0.086 | [2] -0.094 | [3] -0.159 | [4] 0.051 | pinometostat 0.002 | [5] -0.031 | [6] -0.227

MYH10 isoform 3 (UniProt P35580)
inactive: IRAK-1-4 Inhibitor I 0.024 | ibrutinib -0.022 | [1] -0.011 | ralimetinib -0.04 | [2] -0.069 | [3] -0.05 | [4] -0.001 | pinometostat -0.015 | [5] -0.019 | [6] -0.024

OGFOD2 (UniProt Q6N063)
Chain of UniProt Q6N063 (Q6N063 whole entry, looked up): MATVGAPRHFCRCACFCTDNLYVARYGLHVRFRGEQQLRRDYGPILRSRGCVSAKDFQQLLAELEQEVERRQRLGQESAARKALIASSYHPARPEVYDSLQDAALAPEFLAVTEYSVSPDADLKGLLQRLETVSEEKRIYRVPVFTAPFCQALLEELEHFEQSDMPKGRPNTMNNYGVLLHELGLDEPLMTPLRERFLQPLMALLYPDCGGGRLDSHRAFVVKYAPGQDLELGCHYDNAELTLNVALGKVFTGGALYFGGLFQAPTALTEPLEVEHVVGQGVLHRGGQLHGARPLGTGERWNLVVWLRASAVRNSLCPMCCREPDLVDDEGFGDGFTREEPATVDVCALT
inactive: IRAK-1-4 Inhibitor I 0.016 | ibrutinib -0.023 | [1] -0.102 | ralimetinib 0.011 | [2] -0.031 | [3] -0.079 | [4] 0.002 | pinometostat 0.025 | [5] -0.001 | [6] -0.073

MPHOSPH10 (UniProt O00566)
inactive: IRAK-1-4 Inhibitor I -0.215 | ibrutinib -0.022 | [1] -0.064 | ralimetinib 0.144 | [2] 0.089 | [3] -0.071 | [4] 0.053 | pinometostat 0.113 | [5] 0.021 | [6] -0.56

NUDCD2 (UniProt Q8WVJ2)
Chain of UniProt Q8WVJ2 (Q8WVJ2 whole entry, looked up): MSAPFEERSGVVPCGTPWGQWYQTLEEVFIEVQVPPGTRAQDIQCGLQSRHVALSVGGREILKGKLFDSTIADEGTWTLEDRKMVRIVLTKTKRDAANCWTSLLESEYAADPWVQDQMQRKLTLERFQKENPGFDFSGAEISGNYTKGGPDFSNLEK
inactive: IRAK-1-4 Inhibitor I -0.032 | ibrutinib -0.035 | [1] -0.027 | ralimetinib 0.033 | [2] -0.045 | [3] -0.248 | [4] -0.012 | pinometostat 0.066 | [5] -0.023 | [6] -0.064
